Experimental data: the supplement of paper PMC10338343
± gives the standard deviation.

These sequences were tested on MILI (PIWIL2) piRISC loaded with piRNA #1 (26 nt) (assay: pre-steady-state target cleavage rate (min^-1); guide: piRNA #1 5'p-UGAGGUAGUAGGUUGUAUAGUAUCCA; MIWI and MILI are mouse PIWI proteins and EfPiwi is from a freshwater sponge; tags in brackets are library labels; higher = faster piRNA-guided slicing of the target). Settings: auxiliary factor: 500 nM mouse GTSF1.
Procedure, shortened: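 The pre-steady-state cleavage rate came from a burst-and-steady-state fit to pooled data from three Cleave-'n-Seq trials, in which uncleaved targets were sequenced and normalised to depth and to weakly complementary targets. Each reaction held 0.1 nM transcribed, DNA-blocked target RNA library and 1 nM active affinity-purified piRISC carrying one synthetic guide, with or without 500 nM GTSF1 partner protein, in HEPES–potassium acetate buffer at 33 °C for 0–8 or 0–960 min. k3 was capped at 0.0001 min^-1.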

Sequence | pre-steady-state target cleavage rate
GGAGACCUAUGAAUACAACCUACUGCCUCA | 0.0052 ± 0.0029
GGAGACCUAACUAUUCAACCUACUACCUGA | 0.0858 ± 0.03
GGAGACCUAUGAAUAGAAGCUACUACCUCA | 0.0046 ± 0.0022
GGAGACCUAUGAUAUGUACCUACUAACUCA | < 0.0001
GGAGACCUAUGUAUACUACCUACAACCUCA | 0.0574 ± 0.0091
GGAGACCUAUGUUUUCAACCUACUACCUCA | 0.00894 ± 0.0025
GGAGACCUAUCCUAUACAACCUACUACCUCA | 0.106 ± 0.011
GGAGAGGAUACUAUAUAACCUACUACCUCA | 0.167 ± 0.01
GGAGACCUAACAAUACAACCUACUACCUGA | 0.0637 ± 0.022
GGAGACCUAUGAAUACAACCUACUACCUCCA | 0.0129 ± 0.0043
GGAGACCUAUGAUAACAACUUACUACCUCA | 0.00545 ± 0.0023
GGAGACCUAUCUUUAGAACCUACUACCUCA | 0.0437 ± 0.0095
GGAGACCUUACUUUACAACCUUCUACCUCA | 0.00698 ± 0.0032
GGAGACCUAUGAUAUCAACGUACUAGCUCA | < 0.0001
GGAGACCUAUGUAUACAACCUACUACCUACA | 0.0588 ± 0.0083
GGAGACCUAUCUAUACAACCUACUACAUCA | 0.051 ± 0.0067
GGAGUGGAUUCUAAACAACCUACUACCUCA | 0.143 ± 0.0089
GGAGACCUAUGAACUACAACCUACUACCUCA | 0.00389 ± 0.0029
GGAGACCUAUGAUUAUCAACCUACUACCUCA | 0.00367 ± 0.0025
GGAGACCUAUGUAUACAACCUAGAUCCUCA | 0.00265 ± 0.0026

Sequence | pre-steady-state target cleavage rate
GGAGACCAUACUAUACUUGGAUGAUGGAGA [g15:g23:cont:t1A] | < 0.0001
GGAGACCUAUGUAUACAGCCUACUACCUCA | 0.0196 ± 0.0053
GGAGACCUAUCUAUACUACCUACUUCCUCA | 0.0634 ± 0.01
GGAGACCUAUGUAUACAUCCUAGUACCUCA | 0.015 ± 0.0049
GGAGACCUAUGAAUGCAACCUACUACCUCA | 0.00733 ± 0.0031
GGAGACGAUUGUAUACAACCUACUACCUCA | 0.0734 ± 0.0068
GGAGACCUAACUAUUCAACCUACUACCUCA | 0.138 ± 0.022
GGAGACCAUACUAUACAACCUACUACCCCA | 0.156 ± 0.024
GGAGACCUAUGAUAUGUACCUACUACCCUCA | < 0.0001
GGAGACCUAACUAUACAACCUACUACCUCU [g2:g21:cont:t1U] | 0.152 ± 0.025
GGAGACCUUACUUAUCAACCUACUACCUCA | 0.0518 ± 0.014
GGAGACCUAUGAUAACAACCUACAACCUCA | 0.00456 ± 0.0024
GGAGACCUUACUAUACAACCUACGUACCUCA | 0.0918 ± 0.0092
GGAGACCUAUGAUAUCAACCUACACCUCA | < 0.0001
GGAGACCUAACUUUACAACGUACUACCUCA | 0.00988 ± 0.0052
GGAGACCUAACAAUACAACCAACUACCUCA | 0.00518 ± 0.004
GGAGACCUUACUAUUCAACCUACUACCUGA | 0.0942 ± 0.014
GGAGACCUAUGUAUCACAACCUACUACCUCA | 0.0102 ± 0.003
GGAGACCUAUGAUUACAACUUACUACCUCA | 0.00657 ± 0.0024
GGAGACCUUACUAUACAACCUACAACCUGA | 0.0284 ± 0.0093
